# Assay results from PubChem BioAssay (EPA / NIEHS).
# Results filed as inconclusive are left out. The source made the active and inactive calls. How the source made its calls, unless noted: active means hit-call score of the fitted dose curve at least 0.9, where 1 is the maximum; inconclusive means response in the unintended direction; inactive means score below 0.9.
# Columns and labels:
# [1] = target: Peroxisome proliferator-activated receptor gamma (Homo sapiens) (UniProt P37231); experiment: NVS_NR_hPPARg: NovaScreen (NVS) Nuclear Receptor Binding Assay for human Peroxisome Proliferator-activated Receptor gamma (PPARg) (AID 2283370)
# How it was run: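 Fluorescence polarization readout of ligand binding to extracted human PPARg, measured at 2 h. Duplicate single-point screen at 25 uM, then concentration-series retesting; activity defined as signal loss versus DMSO.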
# [2] = target: Estrogen receptor (Homo sapiens) (UniProt P03372); experiment: OT_ERa_GFPERaERE_0480: Odyssey Thera (OT) 8-hour HeLa Transcription Induction Assay for Estrogen Receptor (AID 2283381; active means hit-call score of the fitted dose curve at least 0.9, where 1 is the maximum; inactive means score below 0.9)
# How it was run: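 Cells (HeLa) receive compound; after 8 h, reporter fluorescence is imaged and quantified by high-content analysis. Gain-of-signal relative to DMSO gives the endpoint.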
# [3] = target: Estrogen receptor (Homo sapiens) (UniProt P03372); experiment: OT_ERa_GFPERaERE_0120: Odyssey Thera (OT) 2-hour HeLa Transcription Induction Assay for Estrogen Receptor (AID 2283382)
# How it was run: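 Measures ESR1 pathway reporter gain-of-signal in HeLa cells after a 2-hour treatment, detected as fluorescent protein induction by microscopy, DMSO as baseline.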
# [4] = target: Bile acid receptor (Homo sapiens) (UniProt Q96RI1); experiment: OT_FXR_FXRSRC1_0480: Odyssey Thera (OT) 8-hour HEK293T Protein-Complementation Assay for Farnesoid X receptor/SRC-1 Co-activator (AID 2283383)
# How it was run: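 Co-activator recruitment to FXR was measured in living HEK293T cells, where interaction of the two fused partners restored an active fluorescent reporter. Signal gain after 8 h treatment was referenced to DMSO.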
# [5] = target: guinea pig Sigma Receptor, Non-selective Binding, SIGMAR1 (gene 100135589) (UniProt Q60492); experiment: NVS_OR_gSIGMA_NonSelective: NovaScreen (NVS) Nuclear Receptor Binding Assay for guinea pig Sigma Receptor, Non-selective Binding (AID 2283367)
# How it was run: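 gp brain membr., radioligand displacement, 1 h, filtration + scint. counting; DMSO = baseline; 25 uM x2 primary, conc.-response confirm.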
# [6] = test system: guinea pig Dopamine Transporter (DAT), gene 100714898; experiment: NVS_TR_gDAT: NovaScreen (NVS) Transporter Assay for guinea pig Dopamine Transporter (DAT) (AID 2283369);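 further: active compounds lower bound radioligand signal relative to DMSO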
# How it was run: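 Radioligand displacement on membranes from guinea pig striatum, 2 h exposure, bound label counted by filtration and scintillation. Tested at 25 uM in duplicate, then actives in concentration series to 50 uM; DMSO as negative control.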
# [7] = target: human Dopamine Transporter (DAT), SLC6A3 (gene 6531) (UniProt Q01959); experiment: NVS_TR_hDAT: NovaScreen (NVS) Transporter Assay for human Dopamine Transporter (DAT) (AID 2283374);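 further: activity means loss of bound radioligand signal relative to DMSO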
# How it was run: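 Test chemicals were first screened in duplicate at 25 uM, with actives retested as concentration series. Displacement of a specific radioligand from cell-free human dopamine transporter was measured after 1 h by filtration and scintillation counting.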
# [8] = target: human Norepinephrine Transporter (NET), SLC6A2 (gene 6530) (UniProt P23975); experiment: NVS_TR_hNET: NovaScreen (NVS) Transporter Assay for human Norepinephrine Transporter (NET) (AID 2283377);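 further: cell-free membrane protein extracted from CHO cells expressing human NET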;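 on AC50: displacement of radioligand from human NET seen as loss of scintillation signal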
# How it was run: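 Scintillation counts of filter-retained radioligand served as the readout, taken 1 h post-dosing in a cell-free CHO-derived system. Test chemicals ran first at 25 uM in duplicate; confirmed hits were retested across concentrations.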
# [9] = target: Norway rat Vesicular Monoamine Transporter (VMAT2), neurotransmitter transporter, Slc18a2 (gene 25549) (UniProt Q01827); experiment: NVS_TR_rVMAT2: NovaScreen (NVS) Transporter Assay for Norway rat Vesicular Monoamine Transporter (VMAT2), neurotransmitter transporter (AID 2283376);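 further: actives lower the bound radioligand signal below the DMSO level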
# How it was run: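 Tissue: rat forebrain extract. Format: competitive radioligand binding, cell-free. Timepoint: 1 h. Readout: filter radiodetection/scintillation. Screen: 25 uM in duplicate, then concentration series for actives. Baseline: DMSO.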
# [10] = target: Estrogen receptor beta (Homo sapiens) (UniProt Q92731); experiment: OT_ER_ERbERb_1440: Odyssey Thera (OT) 24-hour HEK293T Protein-Complementation Assay for Estrogen Receptor-beta/-beta Homodimer (AID 2283380);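 further: fluorescence gain from ER beta LBD homodimer complementation read by laser scanning cytometry; scored as signal increase over DMSO baseline for both agonists and antagonists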
# How it was run: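 Fluorescence increase, nuclear for agonists or whole-cell for antagonists, relative to DMSO vehicle, quantified by laser scanning cytometer after fixation and Draq5 staining. Readout from 24 h treatment of HEK293T cells carrying complementation-paired ER beta LBD (aa 310-547).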
# [11] = target: Agonist Androgen Response Element (ARE), AR (gene 367) (UniProt P10275); experiment: OT_AR_ARELUC_AG_1440: Odyssey Thera (OT) 24-hour CHO-K1 Luciferase Assay for Agonist Androgen Response Element (ARE) (AID 2283379)
# How it was run: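 Agonist mode, 24 h exposure in CHO-K1 ARE-luciferase cells; values reflect luminescence induction over vehicle.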
# [12] = target: mouse Estrogen Receptor alpha (Era), Esr1 (gene 13982) (UniProt P19785); experiment: NVS_NR_mERa: NovaScreen (NVS) Nuclear Receptor Binding Assay for mouse Estrogen Receptor alpha (Era) (AID 2283378);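 further: hit means loss of bound radioligand signal relative to DMSO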
# How it was run: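 Filter radiodetection of radioligand displacement from extracted receptor protein, measured 18 h post-dose. Single 25 uM concentration in duplicate initially, with concentration-series follow-up. Binding loss fitted relative to DMSO.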
# Chain of mouse Estrogen Receptor alpha (Era), Esr1 (gene 13982) (P19785 whole entry, looked up): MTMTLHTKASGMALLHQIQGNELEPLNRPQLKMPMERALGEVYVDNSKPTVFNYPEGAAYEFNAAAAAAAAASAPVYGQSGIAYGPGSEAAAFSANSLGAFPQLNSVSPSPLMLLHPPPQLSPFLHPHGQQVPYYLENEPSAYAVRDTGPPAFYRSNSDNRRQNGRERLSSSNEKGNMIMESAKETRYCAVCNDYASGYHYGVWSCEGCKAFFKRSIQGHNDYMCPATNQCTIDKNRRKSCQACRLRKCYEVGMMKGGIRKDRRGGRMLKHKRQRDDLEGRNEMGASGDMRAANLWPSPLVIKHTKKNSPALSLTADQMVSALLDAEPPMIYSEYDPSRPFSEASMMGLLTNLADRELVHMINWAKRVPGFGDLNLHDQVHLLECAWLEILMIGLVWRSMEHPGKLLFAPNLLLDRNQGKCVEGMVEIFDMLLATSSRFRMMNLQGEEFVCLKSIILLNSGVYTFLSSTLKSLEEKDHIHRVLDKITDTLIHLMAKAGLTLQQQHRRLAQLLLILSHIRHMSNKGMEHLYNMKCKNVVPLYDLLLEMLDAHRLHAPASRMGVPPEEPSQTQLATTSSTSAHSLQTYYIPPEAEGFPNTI
# Chain of Agonist Androgen Response Element (ARE), AR (gene 367) (P10275 whole entry, looked up): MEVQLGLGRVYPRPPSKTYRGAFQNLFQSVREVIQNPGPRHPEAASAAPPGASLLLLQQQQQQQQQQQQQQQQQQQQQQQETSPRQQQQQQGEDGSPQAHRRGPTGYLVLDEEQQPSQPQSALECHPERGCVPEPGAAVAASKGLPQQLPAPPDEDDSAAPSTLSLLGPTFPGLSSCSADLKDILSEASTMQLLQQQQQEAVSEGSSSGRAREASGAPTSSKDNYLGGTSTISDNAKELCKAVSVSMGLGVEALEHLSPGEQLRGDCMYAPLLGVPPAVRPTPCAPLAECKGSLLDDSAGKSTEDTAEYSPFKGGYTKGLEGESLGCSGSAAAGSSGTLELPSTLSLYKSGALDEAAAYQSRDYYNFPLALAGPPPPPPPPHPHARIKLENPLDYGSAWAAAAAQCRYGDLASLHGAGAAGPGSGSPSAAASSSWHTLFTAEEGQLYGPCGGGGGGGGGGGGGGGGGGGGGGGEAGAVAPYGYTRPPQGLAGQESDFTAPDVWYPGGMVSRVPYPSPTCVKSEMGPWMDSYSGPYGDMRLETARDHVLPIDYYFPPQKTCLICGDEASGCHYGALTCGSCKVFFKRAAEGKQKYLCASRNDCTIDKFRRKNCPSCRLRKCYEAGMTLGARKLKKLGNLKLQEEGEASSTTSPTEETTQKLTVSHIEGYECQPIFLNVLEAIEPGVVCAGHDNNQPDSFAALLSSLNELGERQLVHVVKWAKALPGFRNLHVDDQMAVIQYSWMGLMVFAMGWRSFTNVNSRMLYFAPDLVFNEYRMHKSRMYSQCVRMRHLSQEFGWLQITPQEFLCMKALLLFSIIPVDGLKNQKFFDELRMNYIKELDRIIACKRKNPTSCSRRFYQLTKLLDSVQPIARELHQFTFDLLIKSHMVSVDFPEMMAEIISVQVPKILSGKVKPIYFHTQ
# Chain of Estrogen receptor beta (Homo sapiens) (Q92731 whole entry, looked up, the tested form may be a part): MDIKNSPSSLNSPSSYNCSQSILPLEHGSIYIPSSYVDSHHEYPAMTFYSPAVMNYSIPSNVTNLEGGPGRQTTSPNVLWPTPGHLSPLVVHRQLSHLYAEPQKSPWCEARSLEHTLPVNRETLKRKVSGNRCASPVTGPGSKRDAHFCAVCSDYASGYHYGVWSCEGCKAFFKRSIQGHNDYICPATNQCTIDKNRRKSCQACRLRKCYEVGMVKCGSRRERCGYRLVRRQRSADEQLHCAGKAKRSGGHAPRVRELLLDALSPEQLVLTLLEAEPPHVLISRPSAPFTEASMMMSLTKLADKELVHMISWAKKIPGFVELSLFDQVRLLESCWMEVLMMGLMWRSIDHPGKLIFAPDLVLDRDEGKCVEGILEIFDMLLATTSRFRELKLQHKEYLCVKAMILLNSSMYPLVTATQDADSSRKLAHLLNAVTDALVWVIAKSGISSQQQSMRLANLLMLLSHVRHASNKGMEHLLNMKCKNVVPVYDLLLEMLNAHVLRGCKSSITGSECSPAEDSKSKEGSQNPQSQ
# Chain of Bile acid receptor (Homo sapiens) (Q96RI1 whole entry, looked up, the tested form may be a part): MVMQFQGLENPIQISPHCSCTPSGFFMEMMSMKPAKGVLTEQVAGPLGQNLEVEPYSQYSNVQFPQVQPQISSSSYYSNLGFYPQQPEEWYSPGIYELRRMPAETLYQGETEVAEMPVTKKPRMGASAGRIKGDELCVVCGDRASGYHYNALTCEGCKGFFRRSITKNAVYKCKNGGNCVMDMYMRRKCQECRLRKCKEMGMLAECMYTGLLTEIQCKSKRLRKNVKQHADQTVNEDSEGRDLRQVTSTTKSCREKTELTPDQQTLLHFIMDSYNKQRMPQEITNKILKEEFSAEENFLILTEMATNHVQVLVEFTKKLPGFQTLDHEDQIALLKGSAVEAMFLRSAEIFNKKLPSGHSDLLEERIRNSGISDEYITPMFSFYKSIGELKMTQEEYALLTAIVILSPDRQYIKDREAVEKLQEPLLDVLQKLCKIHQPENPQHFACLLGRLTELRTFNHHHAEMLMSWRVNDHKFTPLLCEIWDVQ
# Chain of Estrogen receptor (Homo sapiens) (P03372 whole entry, looked up): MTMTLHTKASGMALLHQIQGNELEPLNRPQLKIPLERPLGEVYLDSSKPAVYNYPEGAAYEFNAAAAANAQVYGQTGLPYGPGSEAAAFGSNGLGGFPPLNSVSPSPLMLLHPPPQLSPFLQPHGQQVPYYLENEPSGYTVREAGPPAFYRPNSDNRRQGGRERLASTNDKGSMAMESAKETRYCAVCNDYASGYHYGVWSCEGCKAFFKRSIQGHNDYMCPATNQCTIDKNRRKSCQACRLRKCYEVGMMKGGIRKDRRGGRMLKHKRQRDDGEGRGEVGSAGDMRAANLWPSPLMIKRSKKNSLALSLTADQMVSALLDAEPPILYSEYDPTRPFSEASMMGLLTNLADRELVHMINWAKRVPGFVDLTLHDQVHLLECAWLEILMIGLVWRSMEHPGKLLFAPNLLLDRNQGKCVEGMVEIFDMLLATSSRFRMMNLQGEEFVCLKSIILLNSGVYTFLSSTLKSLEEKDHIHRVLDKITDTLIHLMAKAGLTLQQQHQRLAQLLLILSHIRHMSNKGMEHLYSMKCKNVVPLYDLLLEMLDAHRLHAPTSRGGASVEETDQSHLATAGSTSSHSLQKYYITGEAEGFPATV
# Chain of human Norepinephrine Transporter (NET), SLC6A2 (gene 6530) (P23975 whole entry, looked up): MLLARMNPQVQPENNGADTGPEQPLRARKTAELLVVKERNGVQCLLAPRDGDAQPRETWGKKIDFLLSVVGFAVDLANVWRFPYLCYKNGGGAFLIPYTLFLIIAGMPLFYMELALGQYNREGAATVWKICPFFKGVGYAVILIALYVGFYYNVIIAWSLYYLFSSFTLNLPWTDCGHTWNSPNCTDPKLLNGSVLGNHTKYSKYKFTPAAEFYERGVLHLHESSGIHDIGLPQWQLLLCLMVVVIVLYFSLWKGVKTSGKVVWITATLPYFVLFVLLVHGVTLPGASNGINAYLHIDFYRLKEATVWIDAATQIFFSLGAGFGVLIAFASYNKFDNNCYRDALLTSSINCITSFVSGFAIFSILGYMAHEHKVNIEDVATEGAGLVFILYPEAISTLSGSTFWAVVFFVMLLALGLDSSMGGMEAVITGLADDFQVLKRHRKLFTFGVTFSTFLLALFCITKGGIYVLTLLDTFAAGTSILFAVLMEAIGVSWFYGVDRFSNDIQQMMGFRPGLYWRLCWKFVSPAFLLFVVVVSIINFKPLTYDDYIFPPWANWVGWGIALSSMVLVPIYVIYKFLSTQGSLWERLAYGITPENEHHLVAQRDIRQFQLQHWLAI
# Chain of Peroxisome proliferator-activated receptor gamma (Homo sapiens) (P37231 whole entry, looked up): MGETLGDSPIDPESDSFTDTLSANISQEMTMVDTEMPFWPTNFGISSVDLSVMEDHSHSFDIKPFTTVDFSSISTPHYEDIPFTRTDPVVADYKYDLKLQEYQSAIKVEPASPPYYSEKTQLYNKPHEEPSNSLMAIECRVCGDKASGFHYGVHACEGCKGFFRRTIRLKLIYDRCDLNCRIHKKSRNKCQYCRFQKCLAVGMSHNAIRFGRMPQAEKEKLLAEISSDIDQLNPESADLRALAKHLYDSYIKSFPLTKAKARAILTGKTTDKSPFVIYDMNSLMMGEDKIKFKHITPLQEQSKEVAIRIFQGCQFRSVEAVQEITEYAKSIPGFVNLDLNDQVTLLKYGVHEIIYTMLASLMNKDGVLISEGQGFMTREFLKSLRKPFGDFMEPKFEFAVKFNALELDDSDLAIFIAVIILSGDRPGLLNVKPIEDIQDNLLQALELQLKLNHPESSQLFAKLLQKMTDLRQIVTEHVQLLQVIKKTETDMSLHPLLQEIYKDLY
# Chain of Norway rat Vesicular Monoamine Transporter (VMAT2), neurotransmitter transporter, Slc18a2 (gene 25549) (Q01827 whole entry, looked up): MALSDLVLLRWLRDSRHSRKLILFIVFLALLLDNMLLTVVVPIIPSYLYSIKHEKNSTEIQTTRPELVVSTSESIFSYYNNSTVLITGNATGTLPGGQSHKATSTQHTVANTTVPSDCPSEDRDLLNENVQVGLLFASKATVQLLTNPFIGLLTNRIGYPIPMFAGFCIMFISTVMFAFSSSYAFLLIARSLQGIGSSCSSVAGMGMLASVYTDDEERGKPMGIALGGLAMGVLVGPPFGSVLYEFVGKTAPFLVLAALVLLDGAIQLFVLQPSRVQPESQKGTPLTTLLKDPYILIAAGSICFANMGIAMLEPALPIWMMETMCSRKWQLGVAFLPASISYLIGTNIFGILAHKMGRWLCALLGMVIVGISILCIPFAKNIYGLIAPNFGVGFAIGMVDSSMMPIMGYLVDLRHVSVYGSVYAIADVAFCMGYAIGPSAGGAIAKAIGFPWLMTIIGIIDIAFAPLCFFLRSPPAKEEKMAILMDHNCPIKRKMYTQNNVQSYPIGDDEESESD
# Chain of guinea pig Sigma Receptor, Non-selective Binding, SIGMAR1 (gene 100135589) (Q60492 whole entry, looked up): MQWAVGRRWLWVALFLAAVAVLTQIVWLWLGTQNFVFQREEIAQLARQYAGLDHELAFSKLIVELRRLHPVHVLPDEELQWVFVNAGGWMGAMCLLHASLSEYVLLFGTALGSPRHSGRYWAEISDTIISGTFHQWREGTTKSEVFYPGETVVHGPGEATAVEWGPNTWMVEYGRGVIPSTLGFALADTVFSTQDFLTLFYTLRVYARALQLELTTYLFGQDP
smiles,measurement,setting,value
O=C(OC1CCCCC1)c1ccccc1C(=O)OC1CCCCC1,outcome,[1],inactive
same,outcome,[2],inactive
same,outcome,[3],inactive
same,AC50,[4],40.1 µM (active)
Nc1ccc(-c2ccc(N)c(Cl)c2)cc1Cl,AC50,[5],32.5 µM (active)
same,AC50,[6],3.73 µM (active)
same,AC50,[7],1.63 µM (active)
same,AC50,[8],3.04 µM (active)
COc1cccc(C=O)c1,outcome,[9],inactive
CCCCCCCCc1ccc(O)cc1,outcome,[1],inactive
same,AC50,[10],12.3 µM (active)
Clc1nc(Cl)nc(Cl)n1,outcome,[2],inactive
Cc1ccc2ccccc2c1C,outcome,[11],inactive
same,outcome,[10],inactive
same,outcome,[2],inactive
same,outcome,[3],inactive
O=C(CCl)CCl,outcome,[12],inactive
BrCCBr,outcome,[10],inactive
same,outcome,[2],inactive
O=c1[nH]c(=O)[nH]c(=O)[nH]1,AC50,[11],17.2 µM (active)
same,outcome,[10],inactive
CCCCCCCCSC(=O)Oc1cc(Cl)nnc1-c1ccccc1,outcome,[2],inactive
CCC1(c2ccc(N)cc2)CCC(=O)NC1=O (configuration not stated),outcome,[11],inactive
same,outcome,[2],inactive
same,outcome,[3],inactive
CC(=O)C=C(C)C,AC50,[2],7.47 µM (active)
ClC(Cl)=C(Cl)C(Cl)=C(Cl)Cl,outcome,[2],inactive
same,outcome,[3],inactive
COP(=S)(OC)Oc1cc(Cl)c(Cl)cc1Cl,outcome,[8],inactive
c1cc[c]([Hg][c]2ccccc2)cc1,outcome,[11],inactive
same,outcome,[10],inactive
same,outcome,[2],inactive
same,AC50,[4],29 µM (active)
COc1ccc(C=O)cc1,outcome,[2],inactive
O=S(=O)(c1ccc(Cl)cc1)c1ccc(Cl)cc1,outcome,[10],inactive
same,outcome,[2],inactive
same,outcome,[3],inactive
CC(C)(C)c1cc(O)ccc1O,AC50,[8],13.8 µM (active)
same,outcome,[2],inactive
same,outcome,[4],inactive
CNC,outcome,[2],inactive
same,outcome,[3],inactive
COc1ccc(C=O)cc1OC,outcome,[10],inactive
same,outcome,[2],inactive
N#CN=C(N)N,outcome,[10],inactive
same,outcome,[2],inactive
Oc1c(I)cc(I)cc1I,AC50,[8],25 µM (active)
OCC(O)CCl (configuration not stated),outcome,[2],inactive
same,outcome,[3],inactive
CCOC(=O)Nc1cccc(OC(=O)Nc2ccccc2)c1,AC50,[8],3.25 µM (active)
same,outcome,[12],inactive
same,outcome,[10],inactive
same,outcome,[2],inactive
same,outcome,[3],inactive
CC(=O)c1cc(C(C)(C)C)cc2c1CCC2(C)C,outcome,[2],inactive
Cc1cc(Cl)ccc1O[C@H](C)C(=O)O,outcome,[8],inactive
Cc1ccc(N)cc1Cl,outcome,[2],inactive
C=CC(=O)OCCCCCC(C)C,outcome,[12],inactive
same,outcome,[11],inactive
same,outcome,[10],inactive
same,outcome,[2],inactive
same,outcome,[4],inactive
O=C(Cc1ccccc1)c1ccccc1,outcome,[2],inactive
same,outcome,[3],inactive
same,outcome,[4],inactive
CC(C)OC(=O)Nc1ccccc1,AC50,[12],5.18 µM (active)
same,outcome,[2],inactive
same,outcome,[3],inactive
O=C1CCCN1,outcome,[12],inactive
same,outcome,[2],inactive
CC(C)c1cccc(C(C)C)c1O,outcome,[10],inactive
same,outcome,[2],inactive
ClCC(Cl)CCl,outcome,[12],inactive
C=C(C)C#N,outcome,[10],inactive
same,outcome,[2],inactive
same,outcome,[4],inactive
COP(=O)(OC)OC,outcome,[11],inactive
same,outcome,[2],inactive
same,outcome,[4],inactive
Cl/C=C/Cl,outcome,[12],inactive
same,outcome,[2],inactive
NC(=O)O,outcome,[2],inactive
Cl/C=C\C[N+]12CN3CN(CN(C3)C1)C2,outcome,[10],inactive
same,AC50,[2],82.2 µM (active)
C=CCc1ccc(OC)cc1,outcome,[10],inactive
CCCCOCCOC(C)=O,outcome,[2],inactive
same,outcome,[4],inactive
